Screening data: PubChem BioAssay, several laboratories
The list is not random: actives were taken first. Their share in the collection is about 2.6%.
LGR2 inh = inhibitors of bursicon-induced LGR2 CRE-luciferase signal, primary screen, cell-based, HEK293, CRE-luciferase reporter, bursicon stimulation; Drosophila bursicon receptor LGR2 (rickets); bursicon-stimulated, 4 h; inhibition, % at 9.99 µM; actives 0.35% (n = 380,000); AID 720647, 2013;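 active = drop in luminescence signal, shown as inhibition above about 50% in the replicate tests, limit read from the data, passing the limit was not always enough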;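 note: agonist challenge used bursicon conditioned medium at about half maximal strength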
aDG glyco act = activators of alpha-DG glycosylation, primary screen, uHTS, Pro5-aDG cells, AlphaScreen | actives 0.22% (n = 360,000) | alpha-DG glycosylation AlphaScreen (IIH6); 0% Pro5, 100% B10-LARGE cell signal | activation, % at 10 µM | AID 624168, 2012;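 active = activation of at least 8% versus controls, or a plate z-score of at least 8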;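 note: Pro5 are CHO cells carrying HIG-tagged alpha-DG that lacks glycosylation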
TROY NFkB inh = inhibitors of TROY-driven NF-kB signaling, primary screen, Q293 LMP1-TROYcd cells, NF-kB luciferase, uHTS; Q293 LMP1-TROYcd NF-kB luciferase reporter, 4 h; inhibition, % at 10 µM; actives 0.98% (n = 360,000); AID 1347056, 2019;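 active = compounds whose plate-normalised and pattern-corrected inhibition of the luciferase reporter signal at the single screening dose is 50% or more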
HSP90 refold inh = HSP90 inhibitors, primary screen, cell lysate, luminescence. inhibition, % at 5.6 µM. Heat shock protein HSP 90 (rabbit reticulocyte lysate; luciferase refolding). actives 0.91% (n = 290,000). Rabbit reticulocyte lysate, luciferase refolding luminescence, 3 h;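 active = inhibition above the screen-wide mean plus 3 SD, computed separately per campaign, cut at about 16% in these data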;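 note: 0% = DMSO wells and 100% = 60 µM geldanamycin wells; inhibitors lower the luminescence because luciferase stays unfolded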
LMP1 NFkB inh = EBV LMP1-driven NF-kappaB luciferase reporter inhibitors, primary screen, cell-based, luminescence, single point | inhibition, % at 12.5 µM | LMP1-induced NF-kappaB luciferase reporter cells | actives 0.69% (n = 350,000); in the data active = inhibition above about 41%;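 note: 0% = neutral control wells and 100% = reference inhibitor control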
TWEAK Fn14 block = inhibitors of TWEAK-Fn14 signaling, primary screen, luciferase reporter cells, uHTS. TWEAK-stimulated Fn14 reporter cells, luciferase luminescence, 8 h. inhibition, % at 10 µM. actives 2% (n = 360,000). AID 1159606, 2016; in the data active = inhibition above about 50%
* hit, by the source's call; x = not tested or not shown; ! = not active in a repeat.

SMILES	LGR2 inh	aDG glyco act	TROY NFkB inh	HSP90 refold inh	LMP1 NFkB inh	TWEAK Fn14 block
C[C@H]1CN([C@@H](C)CO)C(=O)Cc2cc(NS(=O)(=O)c3ccc(Cl)cc3)ccc2O[C@@H]1CN(C)S(C)(=O)=O	-3.5	x	x	x	x	x
Clc1ccc(OCc2cc(-c3ccccc3)no2)c(Cl)c1	x	0.0	49.6	15.9	-0.4	62.2*
COc1ccc(-c2noc(CCC(=O)Nc3cccnc3)n2)cc1	-14.0	0.1	-14.3	2.7	x	-24.7
COc1ccc(-c2coc3c(C(=O)Nc4cc(OC)c(OC)c(OC)c4)cccc23)c(C)c1	57.9*	1.2	63.4*	x	x	92.6*
Cc1cc(C(=O)COC(=O)c2ccc[nH]c2=O)c(C)n1-c1ccc(F)cc1	24.6	0.1	70.2*	4.3	22.2	64.5*
O=C(Cn1ncc(Cl)c(Cl)c1=O)c1ccc(Cl)cc1	x	-0.2	12.6	1.0	-78.1	83.5*
Cc1ccc(S(=O)(=O)C2(C(=O)N3CCN(c4ccccc4F)CC3)CC2)cc1	17.0	0.1	5.7	2.4	0.7	65.9*
CN=C1S/C(=C\c2ccc(O)c(OC)c2)C(=O)N1C	-58.0	-0.1	-40.0	x	x	-49.9
COc1ccc(NC(=O)Nc2ccc3c(c2)CC(=O)N([C@H](C)CO)C[C@H](C)[C@@H](CN(C)Cc2ccccc2)O3)cc1	0.3	x	x	x	x	x
COc1cc(OC)cc(C(=O)N2CCC(N3CCN(c4ccccc4OC)CC3)CC2)c1	2.0	0.0	52.1*	-1.4	-20.8	52.9*
CCCC(=O)Nc1ccc2c(c1)C(=O)N(C)C[C@H](OC)[C@@H](C)CN(Cc1ccccc1F)[C@H](C)CO2	-8.1	x	x	x	x	x
CN(C)c1ncnc2c1ncn2C1OC(CO)C(O)C1O (configuration not stated)	x	-0.4	-77.0	1.6	35.9	-1.4
N#Cc1c(NC(=O)CSc2nc(N)cc(=O)[nH]2)sc2c1CCCCCC2	-0.8	0.1	13.3	-1.1	3.1	15.7
COc1ccccc1NC(=O)CCCC(=O)OCC(F)(F)C(F)F	-7.5	-0.1	2.1	-0.7	-6.3	62.7*
CCCC#Cc1ccc([C@H]2[C@@H](CO)N3C(=O)CN(C(=O)NC4CCCC4)C[C@H]23)cc1	-5.6	x	x	x	x	x
O=C1c2ccccc2OC2(C=Cc3ccccc3O2)N1Cc1ccccc1 (configuration not stated)	13.2	0.0	x	-0.5	-6.1	76.0*
CCOC(=O)c1c(C)[nH]c(C)c1C(=O)CSc1nc2ccccc2c(=O)n1-c1ccc(CC)cc1	-0.1	-0.4	14.5	-1.3	20.1	50.4*
C[C@@H]1O[C@@H]1P(=O)(O)O	x	0.0	-2.8	x	74.8*	-3.3
Cc1cc[n+](CC(=O)c2cc3ccccc3oc2=O)cc1	8.2	-0.4	52.4*	0.6	2.8	40.2
CCc1nc(Nc2ccc3c(c2)OCCO3)c2oc3ccccc3c2n1	x	3.6	46.4	0.4	9.0	78.7*
O=C(Cn1ccc2ccccc2c1=O)NCCC(=O)Nc1ccc2c(c1)OCCO2	x	0.0	35.6	-0.4	21.0	57.2*
CCOC(=O)c1sc(NC(=O)CSc2n[nH]c(-c3ccc(Cl)cc3Cl)n2)c(C#N)c1C	x	0.8	63.4*	1.9	-1.6	-3.9
Cc1noc(C)c1NC(=O)Nc1ccc2c(c1)C(=O)N([C@@H](C)CO)C[C@@H](C)[C@@H](CN(C)C(=O)NC(C)C)OCCCC[C@@H](C)O2	-9.4	x	x	x	x	x
C#CCn1c(=O)c2c(ncn2C)n(C)c1=O	1.1	-0.1	-12.1	x	43.7*	-11.4
C[C@H]1CN([C@@H](C)CO)C(=O)c2cc(-c3cccnc3)cnc2O[C@H]1CN(C)C(=O)C1CCCCC1	7.4	x	x	x	x	x
SMILES	LGR2 inh	aDG glyco act	TROY NFkB inh	HSP90 refold inh	LMP1 NFkB inh	TWEAK Fn14 block
COCC#Cc1ccc([C@H]2[C@@H](CO)N3C(=O)CN(C(=O)Nc4ccc(F)cc4)C[C@@H]23)cc1	7.6	x	x	x	x	x
N#CC(c1cccc(Cl)c1)c1ccc2c(C(F)(F)F)cc(C(F)(F)F)nc2n1 (configuration not stated)	x	-0.8	64.5*	-0.9	34.7	45.2
CO[C@@H]1CN(C)C(=O)c2cc(NC(=O)c3cnccn3)ccc2OC[C@@H](C)N(C(C)=O)C[C@@H]1C	-26.2	x	x	x	x	x
CC[C@H](C)Cc1cn([C@@H](CCCCN)C(=O)NCCCCCCCCCCC(=O)N2CCNCC2)nn1	-8.8	0.0	-8.3	x	-3.6	-1.5
C[C@@H]1CCCCO[C@H](CN(C)C(=O)C2CCCCC2)[C@H](C)CN([C@H](C)CO)C(=O)c2cc(NC(=O)CCC(F)(F)F)ccc2O1	5.9	x	x	x	x	x
CN1CCN(C(=O)C[C@@H]2CC[C@H]3[C@@H](COC[C@@H](O)CN3C(=O)c3ccc(F)cc3)O2)CC1	12.7	x	x	x	x	x
Cc1ccc(C#N)c(SCc2ccccc2F)n1	0.9	-0.1	-35.3	0.6	x	-44.5
C=C1C(=O)O[C@@H]2C[C@@H](C)[C@@H]3C=CC(=O)[C@@]3(C)[C@@H](OC(C)=O)[C@H]12	102.7*	x	x	x	x	x
O=C(CCCCn1c(=O)[nH]c2ccccc2c1=O)N1CCN(c2cccc(C(F)(F)F)c2)CC1	x	0.7	32.7	0.3	7.2	36.9
C/C(CC(=O)Nc1ccccn1)=N\NC(=O)C(=O)Nc1cccc(C)c1	x	0.1	-1.7	3.0	1.9	5.7
N/C(=N\OC(=O)c1ccc(Cl)c(Cl)c1)c1ccccn1	67.6*	0.2	39.1	-1.5	-17.8	80.0*
Cc1ccc(S(=O)(=O)N(C)C[C@@H]2Oc3ccc(NC(=O)CCC(F)(F)F)cc3C(=O)N([C@@H](C)CO)C[C@H]2C)cc1	0.1	x	x	x	x	x
O=C(CSc1cccc2cccnc12)N1CCCC1	x	-0.7	-24.3	-1.9	-2.3	66.6*
COc1ccccc1NC(=O)c1ccc(C(=O)Nc2ccccc2OC)nc1	3.2	-0.1	14.1	5.9	3.4	-39.4
C[C@H]1CN([C@@H](C)CO)C(=O)c2cc(NC(=O)Nc3ccc(F)cc3)ccc2O[C@H]1CN(C)S(=O)(=O)c1cn(C)cn1	-5.1	x	x	x	x	x
CO[C@@H]1CN(C)C(=O)c2cc(NS(=O)(=O)CC(F)(F)F)ccc2OC[C@@H](C)N(Cc2cccnc2)C[C@@H]1C	10.4	x	x	x	x	x
Cc1sc2ncnc(N3CCC(C(=O)Nc4ccc(Cl)cc4Cl)CC3)c2c1C	20.2	0.7	34.8	x	13.5	14.5
CC=Cc1ccc2n(c1=O)C[C@H]1[C@H](CO)[C@@H](C(=O)N[C@@H](C)c3ccccc3)[C@@H]2N1Cc1cncnc1 (mixture of isomers)	-0.5	x	x	x	x	x
Cc1c(C(=O)Nc2ccc(F)cc2)oc2ccc(S(=O)(=O)N3CCC4(CC3)OCCO4)cc12	x	0.2	33.5	0.7	6.9	53.5*
